# From the supplement of paper PMC8728848
# About 410 targets per protein were measured; listed, in parts, are those with the strongest signals and a random draw of the rest.
# B1: Epa11 (Candida glabrata) (protein)
# chain: MGSSHHHHHHSSGLVPRGSHMASSNAPNYPVGCSPSVGTQLTPGLSLEVYAYPMDGNNGYCWNATYKDPEFPRSGYLKNKLLGKADGVVGPLNFLAKNKDCSPKVDTLPAGFNFPQPITVTNFTMVLFGYLAPKQSGKYTFKLLADDLLLLNLGATNAFDCCNREATKNNLGEFLAYNLWPNQDKNVTVYLEKGVYYPLRLFFNNRDGGSQLDFSYYFNDSPAPLTDFSGMFFSVPDGAECPARI
# Tests used:
# Assay in all cases: glycan array binding signal (z-score within array); higher = stronger binding
# Conditions in all cases: glycan notation: IUPAC condensed, linker removed
# [1] = molecular target: GlcA3S(b1-3)Gal(b1-4)GlcNAc(b1-2)Man
# Outline: (§1)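 From the Consortium for Functional Glycomics database, 3228 arrays were curated, keeping only those whose protein sequence was available. Binding is given as a within-array Z-score averaged across arrays sharing a protein sequence and across linkers. Negative Z-scores can be read as non-binding.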
# [2] = molecular target: GlcA3S(b1-3)Gal(b1-4)GlcNAc(b1-3)Gal(b1-4)Glc
# Outline: as §1
# [3] = molecular target: GlcNAc(a1-4)Gal(b1-4)GalNAc
# Outline: as §1
# [4] = molecular target: GlcNAc(a1-4)Gal(b1-4)GlcNAc(b1-3)Gal(b1-4)[Fuc(a1-3)]GlcNAc(b1-3)Gal(b1-4)[Fuc(a1-3)]GlcNAc
# Outline: as §1
# [5] = molecular target: GlcNAc(b1-2)[GlcNAc(b1-4)]Man(a1-3)[GlcNAc(b1-4)][GlcNAc(b1-2)[GlcNAc(b1-6)]Man(a1-6)]Man(b1-4)GlcNAc(b1-4)[Fuc(a1-6)]GlcNAc
# Outline: as §1
# [6] = molecular target: GlcNAc(b1-3)Gal(b1-4)GlcNAc(b1-3)Gal(b1-4)GlcNAc(b1-3)Gal(b1-4)GlcNAc(b1-2)Man(a1-3)[GlcNAc(b1-3)Gal(b1-4)GlcNAc(b1-3)Gal(b1-4)GlcNAc(b1-3)Gal(b1-4)GlcNAc(b1-2)Man(a1-6)]Man(b1-4)GlcNAc(b1-4)GlcNAc
# Outline: as §1
# GlcNAc(b1-6)GalNAc = molecular target: GlcNAc(b1-6)GalNAc
# Outline: as §1
# [7] = molecular target: Man(a1-3)[Man(a1-6)]Man(b1-4)GlcNAc(b1-4)[Fuc(a1-6)]GlcNAc
# Outline: as §1
# [8] = molecular target: Neu5Ac(a2-3)Gal(b1-3)GlcNAc(b1-2)Man
# Outline: as §1
# [9] = molecular target: Neu5Ac(a2-3)Gal(b1-3)GlcNAc(b1-2)Man(a1-3)[GlcNAc(b1-4)][Neu5Ac(a2-3)Gal(b1-3)GlcNAc(b1-2)Man(a1-6)]Man(b1-4)GlcNAc(b1-4)GlcNAc
# Outline: as §1
# [10] = molecular target: Neu5Ac(a2-3)Gal(b1-3)GlcNAc(b1-3)GalNAc
# Outline: as §1
# [11] = molecular target: Neu5Ac(a2-3)Gal(b1-3)GlcNAc(b1-6)GalNAc
# Outline: as §1
# [12] = molecular target: Neu5Ac(a2-3)Gal(b1-3)[Fuc(a1-4)]GlcNAc
# Outline: as §1
# [13] = molecular target: Neu5Ac(a2-3)Gal(b1-4)GlcNAc(b1-2)Man(a1-3)[Neu5Ac(a2-6)Gal(b1-4)GlcNAc(b1-2)Man(a1-6)]Man(b1-4)GlcNAc(b1-4)GlcNAc
# Outline: as §1
# [14] = molecular target: Neu5Ac(a2-3)Gal(b1-4)GlcNAc(b1-3)Gal
# Outline: as §1
# [15] = molecular target: Neu5Ac(a2-3)Gal(b1-4)GlcNAc(b1-3)Gal(b1-4)GlcNAc(b1-6)[Gal(b1-3)]GalNAc
# Outline: as §1
# [16] = molecular target: Neu5Ac(a2-6)Gal(b1-4)GlcNAc(b1-2)Man(a1-3)[Neu5Ac(a2-6)Gal(b1-4)GlcNAc(b1-2)Man(a1-6)]Man(b1-4)GlcNAc(b1-4)GlcNAc
# Outline: as §1
# [17] = molecular target: Neu5Ac(a2-6)GlcNAc(b1-4)GlcNAc(b1-4)GlcNAc
# Outline: as §1
# Neu5Ac(b2-6)GalNAc = molecular target: Neu5Ac(b2-6)GalNAc
# Outline: as §1
# [18] = molecular target: Neu5Gc(a2-3)Gal(b1-3)GlcNAc
# Outline: as §1
# [19] = molecular target: Neu5Gc(a2-3)Gal(b1-4)GlcNAc
# Outline: as §1
# Neu5Gc(a2-6)GalNAc = molecular target: Neu5Gc(a2-6)GalNAc
# Outline: as §1
binder,measurement,setting,value
B1,glycan array binding signal (z-score),[1],0.356
same,glycan array binding signal (z-score),[2],-0.579
same,glycan array binding signal (z-score),[3],-0.891
same,glycan array binding signal (z-score),[4],0.211
same,glycan array binding signal (z-score),[5],2.33
same,glycan array binding signal (z-score),[6],-0.16
same,glycan array binding signal (z-score),GlcNAc(b1-6)GalNAc,-0.586
same,glycan array binding signal (z-score),[7],5.52
same,glycan array binding signal (z-score),[8],-0.819
same,glycan array binding signal (z-score),[9],2.81
same,glycan array binding signal (z-score),[10],0.127
same,glycan array binding signal (z-score),[11],0.52
same,glycan array binding signal (z-score),[12],-0.534
same,glycan array binding signal (z-score),[13],-0.573
same,glycan array binding signal (z-score),[14],-0.477
same,glycan array binding signal (z-score),[15],-0.079
same,glycan array binding signal (z-score),[16],-0.433
same,glycan array binding signal (z-score),[17],-0.053
same,glycan array binding signal (z-score),Neu5Ac(b2-6)GalNAc,-0.375
same,glycan array binding signal (z-score),[18],0.029
same,glycan array binding signal (z-score),[19],-0.644
same,glycan array binding signal (z-score),Neu5Gc(a2-6)GalNAc,-0.604
